Laboratory results published in PubChem BioAssay (EPA / NIEHS).
Activity calls are given as the source filed them. The calls were made as follows: active = hit-call score of the fitted dose curve at least 0.9, where 1 is the maximum; inactive = score below 0.9.

read-out: not listed separately; experiment: BSK_KF3CT_SRB: Viability Assessment in the BioMAP Diversity Plus: KF3CT Assay (AID 2283069); details: primary human keratinocytes with fibroblasts;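 also: total protein by sulforhodamine B staining as a cytotoxicity measure; read 24 h after compound addition; fitted for both signal gain and loss against DMSO baseline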
How it was run: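 Keratinocytes co-cultured with foreskin fibroblasts (human primary); chemical added, 24 h; fix 10% TCA, stain 0.1% SRB, A560. Bidirectional fit vs DMSO.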

Structure (SMILES) | outcome | AC50
O=C(O)CC(O)(CC(=O)O)C(=O)O | inactive | 
COc1ccc(OC(F)(F)F)cc1CN[C@H]1CCCN[C@H]1c1ccccc1 | inactive | 
CS(=O)(=O)c1ccc([C@@H](C[C@H]2CCC(=O)C2)C(=O)Nc2cnccn2)cc1Cl | inactive | 
O=C1c2c(O)cccc2Cc2cccc(O)c21 | inactive | 
Cc1c(C)c2c(c(C)c1O)CCC(C)(COc1ccc(CC3SC(=O)NC3=O)cc1)O2 (centres undefined) |  | 13.8 µM (active)
CCCCC(CC)COC(=O)CCCCCCCC(=O)OCC(CC)CCCC (centres undefined) | inactive | 
C#CC(O)C(CC)CCCC (centres undefined) | inactive | 
NCCOCCOCCN | inactive | 
COC(=O)[C@H]1[C@H]2C[C@@H]3c4[nH]c5cc(OC)ccc5c4CCN3C[C@H]2C[C@@H](OC(=O)c2cc(OC)c(OC)c(OC)c2)[C@@H]1OC | inactive | 
COC(=O)CCC(=O)OC | inactive | 
CC(=O)O | inactive | 
CC(=O)CC(c1ccccc1)c1c(O)c2ccccc2oc1=O (centres undefined) | inactive | 
CC(=O)O[C@]1(C(C)=O)CC[C@H]2[C@@H]3C=C(Cl)C4=CC(=O)[C@@H]5C[C@@H]5[C@]4(C)[C@H]3CC[C@@]21C | inactive | 
c1ccc2occc2c1 | inactive | 
NC1CCCCC1 | inactive | 
NC(=Nc1ccccc1)Nc1ccccc1 | inactive | 
CCCCC(CC)COP(=O)(OCC(CC)CCCC)OCC(CC)CCCC (centres undefined) | inactive | 
O=C(N[C@@H](c1ccccc1)[C@@H]1CCCCN1)c1cccc(C(F)(F)F)c1Cl |  | 30.3 µM (active)
Oc1ccccc1O | inactive | 
CC(=O)[C@@]1(O)CC[C@H]2[C@@H]3CCC4=CC(=O)CC[C@]4(C)[C@H]3CC[C@@]21C | inactive | 
CCCCOC(=O)CCCCC(=O)OCCCC | inactive | 
CCc1nc(N)nc(N)c1-c1ccc(Cl)cc1 | inactive | 
CO[C@@H]1COCC[C@@H]1N[C@@H]1CC[C@@](C(=O)N2CCc3ncc(C(F)(F)F)cc3C2)(C(C)C)C1 | inactive | 
O=C1OC(c2ccc(O)cc2)(c2ccc(O)cc2)c2ccccc21 | inactive | 
CN(C)CCCN1c2ccccc2Sc2ccc(Cl)cc21 |  | 31.6 µM (active)
Nc1nc(=S)c2[nH]cnc2[nH]1 | inactive | 
CC(C)OC(=O)C(C)(C)Oc1ccc(C(=O)c2ccc(Cl)cc2)cc1 | inactive | 
CCCCC(CC)CO (centres undefined) | inactive | 
CCCCCCC(C=O)=Cc1ccccc1 | inactive | 
CCOCCOCCO | inactive | 

read-out: Interleukin-1 alpha (IL1a), IL1A (gene 3552); experiment: BSK_KF3CT_IL1a: BioMAP Diversity Plus: KF3CT Assay for Interleukin-1 alpha (IL1a) Biomarker Activity (AID 2283070); details: primary human keratinocytes with fibroblasts; actives raise or lower the signal
How it was run: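 Chemicals were dosed onto co-cultured human keratinocytes and foreskin fibroblasts, IL-1a was quantified by ELISA at 24 h, and activity was fitted in both directions relative to DMSO controls.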

Structure (SMILES) | outcome | AC50
COC(=O)[C@H]1[C@H]2C[C@@H]3c4[nH]c5cc(OC)ccc5c4CCN3C[C@H]2C[C@@H](OC(=O)c2cc(OC)c(OC)c(OC)c2)[C@@H]1OC | inactive | 
CC(=O)O[C@]1(C(C)=O)CC[C@H]2[C@@H]3C=C(Cl)C4=CC(=O)[C@@H]5C[C@@H]5[C@]4(C)[C@H]3CC[C@@]21C | inactive | 
CN(C)CCCN1c2ccccc2Sc2ccc(Cl)cc21 |  | 31 µM (active)
CC(C)OC(=O)C(C)(C)Oc1ccc(C(=O)c2ccc(Cl)cc2)cc1 | inactive | 
CCCCCCC(C=O)=Cc1ccccc1 | inactive | 

read-out: TIMP metallopeptidase inhibitor 2 (TIMP2), TIMP2 (gene 7077); experiment: BSK_KF3CT_TIMP2: BioMAP Diversity Plus: KF3CT Assay for TIMP metallopeptidase inhibitor 2 (TIMP2) Biomarker Activity (AID 2283071); details: primary human keratinocytes with fibroblasts; actives raise or lower the signal
How it was run: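 Human primary keratinocyte/foreskin fibroblast co-culture dosed with chemical and sampled at 24 h. TIMP-2 levels quantified by ELISA; bidirectional fitting against DMSO negative control as baseline.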

Structure (SMILES) | AC50 | outcome
Cc1c(C)c2c(c(C)c1O)CCC(C)(COc1ccc(CC3SC(=O)NC3=O)cc1)O2 (centres undefined) | 20 µM (active) | 
COC(=O)CCC(=O)OC |  | inactive
CC(=O)O |  | inactive
CC(=O)CC(c1ccccc1)c1c(O)c2ccccc2oc1=O (centres undefined) |  | inactive
NC(=Nc1ccccc1)Nc1ccccc1 |  | inactive
CCCCC(CC)COP(=O)(OCC(CC)CCCC)OCC(CC)CCCC (centres undefined) |  | inactive
CO[C@@H]1COCC[C@@H]1N[C@@H]1CC[C@@](C(=O)N2CCc3ncc(C(F)(F)F)cc3C2)(C(C)C)C1 |  | inactive
Nc1nc(=S)c2[nH]cnc2[nH]1 |  | inactive
CCCCC(CC)CO (centres undefined) |  | inactive

read-out: Transforming growth factor beta 1 (TGFb1), TGFB1 (gene 7040); experiment: BSK_KF3CT_TGFb1: BioMAP Diversity Plus: KF3CT Assay for Transforming growth factor beta 1 (TGFb1) Biomarker Activity (AID 2283072); details: primary human keratinocytes with fibroblasts; actives raise or lower the signal
How it was run: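 Human keratinocyte plus foreskin fibroblast primary co-culture, dosed with chemical for 24 h. TGF-b1 quantified by ELISA. Activity fitted bidirectionally against DMSO negative control as baseline.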

Structure (SMILES) | outcome | AC50
O=C(O)CC(O)(CC(=O)O)C(=O)O | inactive | 
COc1ccc(OC(F)(F)F)cc1CN[C@H]1CCCN[C@H]1c1ccccc1 | inactive | 
CS(=O)(=O)c1ccc([C@@H](C[C@H]2CCC(=O)C2)C(=O)Nc2cnccn2)cc1Cl | inactive | 
O=C1c2c(O)cccc2Cc2cccc(O)c21 |  | 24.6 µM (active)
Cc1c(C)c2c(c(C)c1O)CCC(C)(COc1ccc(CC3SC(=O)NC3=O)cc1)O2 (centres undefined) |  | 20.9 µM (active)
CCCCC(CC)COC(=O)CCCCCCCC(=O)OCC(CC)CCCC (centres undefined) | inactive | 
C#CC(O)C(CC)CCCC (centres undefined) | inactive | 
NCCOCCOCCN | inactive | 
COC(=O)[C@H]1[C@H]2C[C@@H]3c4[nH]c5cc(OC)ccc5c4CCN3C[C@H]2C[C@@H](OC(=O)c2cc(OC)c(OC)c(OC)c2)[C@@H]1OC | inactive | 
COC(=O)CCC(=O)OC | inactive | 
CC(=O)O | inactive | 
CC(=O)CC(c1ccccc1)c1c(O)c2ccccc2oc1=O (centres undefined) | inactive | 
CC(=O)O[C@]1(C(C)=O)CC[C@H]2[C@@H]3C=C(Cl)C4=CC(=O)[C@@H]5C[C@@H]5[C@]4(C)[C@H]3CC[C@@]21C | inactive | 
c1ccc2occc2c1 | inactive | 
NC1CCCCC1 | inactive | 
NC(=Nc1ccccc1)Nc1ccccc1 | inactive | 
CCCCC(CC)COP(=O)(OCC(CC)CCCC)OCC(CC)CCCC (centres undefined) | inactive | 
O=C(N[C@@H](c1ccccc1)[C@@H]1CCCCN1)c1cccc(C(F)(F)F)c1Cl |  | 20 µM (active)
Oc1ccccc1O |  | 10.4 µM (active)
CC(=O)[C@@]1(O)CC[C@H]2[C@@H]3CCC4=CC(=O)CC[C@]4(C)[C@H]3CC[C@@]21C | inactive | 
CCCCOC(=O)CCCCC(=O)OCCCC | inactive | 
CCc1nc(N)nc(N)c1-c1ccc(Cl)cc1 | inactive | 
CO[C@@H]1COCC[C@@H]1N[C@@H]1CC[C@@](C(=O)N2CCc3ncc(C(F)(F)F)cc3C2)(C(C)C)C1 | inactive | 
O=C1OC(c2ccc(O)cc2)(c2ccc(O)cc2)c2ccccc21 |  | 12.6 µM (active)
CN(C)CCCN1c2ccccc2Sc2ccc(Cl)cc21 |  | 33.2 µM (active)
Nc1nc(=S)c2[nH]cnc2[nH]1 | inactive | 
CC(C)OC(=O)C(C)(C)Oc1ccc(C(=O)c2ccc(Cl)cc2)cc1 | inactive | 
CCCCC(CC)CO (centres undefined) | inactive | 
CCCCCCC(C=O)=Cc1ccccc1 | inactive | 
CCOCCOCCO | inactive | 
